Outcome data for 40 compounds are collected here from PubChem BioAssay AID837 (The Scripps Research Institute Molecular Screening Center, 2007).

Activity calls are given as the source filed them.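 The calls were made as follows: active = relative FRET score above 0.01, or acceptor fluorescence over 30% below the sample-well median; inactive = the rest.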

Protein Rev (Human immunodeficiency virus type 1 group M subtype B (isolate WMJ22)), sequence (P05866 whole entry, looked up): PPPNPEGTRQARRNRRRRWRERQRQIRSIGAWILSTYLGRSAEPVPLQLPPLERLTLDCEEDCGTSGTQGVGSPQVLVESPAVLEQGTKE

The experiment concerns the target Protein Rev (Human immunodeficiency virus type 1 group M subtype B (isolate WMJ22)) (UniProt P05866). As to the kind of experiment: HIV-1 Rev-RRE binding inhibitors, retest, confirmation, biochemical, FRET, acceptor and relative FRET calls (AID 837).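 Also: relative FRET combines rise in Cy5 acceptor with fall in fluorescein donor.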 The conditions noted are these: Fl-Rev peptide / Cy5-RRE RNA FRET, 1536-well; at 8 µM.
With `CCN(CC)CCOc1cc2c(nn1)Oc1ccccc1N2C`, the outcome was inactive.

`c1coc(CNc2c3c(nc4ccccc24)CCC3)c1`: the compound was called inactive.

For the compound `CC1=NOC(=O)/C1=C/c1ccc(N(C)C)cc1`, the outcome is “active; fluoresces like the donor”.

With `C=CCn1c(=O)c(C(=O)NCCNCC)c(O)c2ccccc21`, the result was inactive.

On to `CN=C1c2cc3cc(OC)ccc3n2CCN1Cc1ccccc1`, for which the compound was called inactive.

As for `CCN1C2=NCCCN2c2cc(C)c(C)cc21`, the result was inactive.

Regarding `O=C(NCc1cccs1)c1cc2c(s1)CCCC2`, the outcome was inactive.

In the case of `O=c1nc(N2CCCC2)nc(Nc2ccccc2)[nH]1`, the outcome was inactive.

With `CCCCOC(=O)Cn1c(=N)n(CCC)c2ccccc21`, the outcome was inactive.

For the compound `CCOC(=O)CSc1ccc(S(=O)(=O)N(C)C2CCCCC2)cc1[N+](=O)[O-]`, the compound was classed as inactive.

`CCN1CCCC1CNC(=O)c1c(O)c2c([nH]c1=O)CCCC2` (stereo not given): the compound was called inactive.

For the compound `Cc1ccc(S(=O)(=O)c2c(COC(=O)c3ccc(Cl)cc3)c(-c3ccccc3)nn2C)cc1`, the compound was called inactive.

`Cc1nc(Nc2ccncc2)c2oc3ccccc3c2n1`: the compound was called active.

Regarding `Cc1nc(NC(=O)c2ccc(Br)o2)sc1C`, the call was inactive.

As for `CCCCN1CCc2c1nc1ccc(Br)cc1c2N`, the compound was called inactive.

Regarding `C=CCn1c(=N)n(CC(O)COc2ccc(OC)cc2)c2ccccc21` (stereo not given), the compound was classed as inactive.

Turning to `CC(C)(C)CC(C)(C)NCC(O)COc1c(F)cc(Br)cc1F` (stereo not given), the compound was classed as inactive.

In the case of `CC(C)OC(=O)c1c2nc3ccccc3nc2n2c1[nH]c(=O)c1ccccc12`, the compound was called inactive.

Regarding `COc1ccccc1Nc1nc(N)nc(CN(C)C2CCCCC2)n1`, the compound was classed as inactive.

Consider `CC[n+]1c(/C=C/Nc2ccccc2)oc2ccccc21`, for which the outcome is “active; fluoresces like the donor”.

In the case of `CCOc1cc(CNCCCN2CCOCC2)ccc1OCC(=O)Nc1cccc2ccccc12`, the compound was called inactive.

As to `O=C(c1cccc(F)c1)N1CCN(c2cccc(Cl)c2)CC1`, the call was inactive.

As to `O=c1[nH]c2cc(Br)cnc2nc1/C=C(\O)c1ccc(F)cc1`, the compound was called inactive.

On to `Cc1cc(-c2nc3c4c5c(sc4[nH]c(=O)n3n2)CCC5)c(C)o1`, for which the outcome was inactive.

For the compound `COc1ccc(Nc2nc(N)nc(CN(C)C3CCCCC3)n2)cc1`, the outcome was active.

`Cc1ccc(C)n1-c1sccc1C(=O)O`: the call was inactive.

For `COc1ccc(NC(=O)Nc2ccc(N(C)C)cc2)cc1`, the outcome was inactive.

In the case of `CCCCOc1ccc(NC2=NC3(CCCCC3)N=C(N)N2)cc1`, the result was inactive.

For the compound `Cc1cccc(N2C(N)=NC(N)=NC23CCCCC3)c1`, the compound was classed as inactive.

Regarding `N=c1n(Cc2ccccc2)c2ccccc2n1CC(O)c1ccco1` (stereo not given), the call was inactive.

With `COC(=O)c1scc(C)c1N/N=C(\C)c1ccc(F)cc1F`, the compound was classed as inactive.

As for `CN=C1c2c(-c3ccccc3)c3cc(OC)ccc3n2CCN1C`, the result was inactive.

Take `CCc1ccc2nc3nc(C)cc(C)c3c(N)c2c1`: the compound was classed as active.

As for `O=C(N/N=C/c1cccc(F)c1)c1cc(-c2ccco2)nc2ccccc12`, the outcome was “active; quenches the donor”.

In the case of `C[n+]1c2n(c3ccccc31)N=C(c1ccc(Cl)cc1)CS2`, the compound was called active.

Regarding `CCN(CC)CCCOc1ccc(C)cc1Br`, the result was inactive.

Take `C[n+]1c2n(c3ccccc31)N=C(c1ccc(Br)cc1)CS2`: the result was inactive.

On to `CN1CCc2c(sc3c2C(=O)NC(c2cn(Cc4ccccc4)c4ccccc24)N3)C1` (stereo not given), for which the compound was classed as inactive.

For the compound `Cc1ccsc1C1NC(=O)c2c(sc3c2CCN(C)C3)N1` (stereo not given), the outcome was inactive.

In the case of `OC(CNC1CCCC1)COc1c(F)cc(Br)cc1F` (stereo not given), the compound was classed as inactive.
